Screening results from PubChem BioAssay.
USP10 block = inhibitors of human USP10 deubiquitinase; purified USP10, Ub-rhodamine fluorescence, 60 min; inhibition, % at 20 µM; 47,000 compounds, 1.1% hits; AID 1645856, 2021
Target sequence (Q14694 whole entry, looked up): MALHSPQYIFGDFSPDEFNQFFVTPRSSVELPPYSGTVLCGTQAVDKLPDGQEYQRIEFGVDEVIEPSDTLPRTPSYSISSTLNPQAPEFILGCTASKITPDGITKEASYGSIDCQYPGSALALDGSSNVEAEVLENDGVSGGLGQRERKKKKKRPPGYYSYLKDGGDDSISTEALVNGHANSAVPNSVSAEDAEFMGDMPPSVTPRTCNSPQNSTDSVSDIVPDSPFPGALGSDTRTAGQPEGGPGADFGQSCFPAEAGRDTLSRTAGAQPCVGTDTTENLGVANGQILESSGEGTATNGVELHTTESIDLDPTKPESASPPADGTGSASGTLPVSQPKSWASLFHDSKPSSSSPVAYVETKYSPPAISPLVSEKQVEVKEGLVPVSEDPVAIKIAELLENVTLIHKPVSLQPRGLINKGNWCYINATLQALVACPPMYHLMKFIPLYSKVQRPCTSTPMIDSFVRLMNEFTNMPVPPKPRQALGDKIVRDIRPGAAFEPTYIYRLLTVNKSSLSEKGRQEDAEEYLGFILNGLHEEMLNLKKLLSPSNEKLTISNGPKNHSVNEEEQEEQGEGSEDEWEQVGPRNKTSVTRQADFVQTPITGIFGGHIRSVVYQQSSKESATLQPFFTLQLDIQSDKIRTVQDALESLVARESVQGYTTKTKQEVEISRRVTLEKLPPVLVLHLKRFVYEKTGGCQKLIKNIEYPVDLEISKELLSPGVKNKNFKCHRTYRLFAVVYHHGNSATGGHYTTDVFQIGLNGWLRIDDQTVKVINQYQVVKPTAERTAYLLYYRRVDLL
USP8 block = inhibitors of human USP8 deubiquitinase; inhibition, % at 20 µM; purified USP8, Ub-rhodamine cleavage fluorescence, 30 min; AID 1645853, 2021; 47,000 compounds, 4.2% hits
USP7 block = inhibitors of human USP7 deubiquitinase | AID 1645854, 2021 | purified USP7, Ub-rhodamine cleavage fluorescence | 47,000 compounds, 0.3% hits | Ubiquitin carboxyl-terminal hydrolase 7 (Homo sapiens), Q93009 | inhibition, % at 20 µM
UCHL1 block = inhibitors of human UCHL1 deubiquitinase. purified UCHL1, Ub-rhodamine cleavage fluorescence. inhibition, % at 20 µM. 47,000 compounds, 0.2% hits. AID 1645859, 2021
Starred values were filed as active, the others as inactive. The list is not random: actives were taken first. Their share in the collection is about 4.6%. Rule as the data show it: active = inhibition above about 30%; inactive = the rest.

SMILES | USP10 block | USP8 block | USP7 block | UCHL1 block
O=C1NCC2(CCNCC2)Oc2ccccc21 | 1 | 9 | 6 | 1
Cc1ccc2nc(COC(=O)C(O)(c3ccccc3)c3ccccc3)cc(=O)n2c1 | -2 | 40* | -15 | 2
O=C1CSC(c2ccc(F)cc2)c2c(n(C3CCCCCC3)[nH]c2=O)N1 (stereo not drawn) | 11 | 83* | 22 | 4
CC(C)=CCC[C@H](C(=O)O)[C@@H]1CC[C@]2(C)C3=C(CC[C@@]12C)[C@@]1(C)CCC(=O)C(C)(C)C1CC3 (stereo partly drawn) | 38* | 13 | 6 | 0
CCCC[C@@]1(OC(=O)CCC(=O)O)CC[C@]2(CC[C@H](C)[C@@H](C/C=C(C)/C=C/[C@H](O)[C@@H](C)/C=C/C(=O)O)O2)O[C@H]1/C=C/C(C)=C/C(=O)O | 4 | -8 | 0 | -2
CCCCCC(O)c1c(O)cc2c(c1O)C(=O)c1c(O)cc(O)cc1C2=O (stereo not drawn) | 33* | -16 | -104 | 6
O=C1CSC(c2ccc(Cl)cc2)c2c(n(C3CCCC3)[nH]c2=O)N1 (stereo not drawn) | 12 | 25 | 7 | 1
Cn1c(=O)c2ncnnc2n(C)c1=O | 89* | 98* | -68 | 50*
O=C(CN1CC=C(c2ccccc2)CC1)Nc1ccc2c(c1)OCO2 | -2 | 8 | 3 | 2
O=C(Nc1cccnc1)c1cc2cccnc2n(Cc2ccccc2)c1=O | -6 | 10 | -8 | -3
O=c1c2ccccc2nc(CSc2cccc(Cl)c2Cl)n1-c1ccccc1 | 21 | 30* | 0 | -2
CC[C@@H]1[C@@H](C)O[C@@](O)([C@@H](C)[C@H](O)[C@H](C)[C@H]2OC(=O)/C=C/C=C/[C@H](C)[C@@H]([C@@H](C)[C@@H](O)[C@H](C)[C@@]3(O)C[C@@H](O[C@H]4C[C@H](O)[C@H](O)[C@H](C)O4)[C@H](CC)[C@@H](C)O3)OC(=O)/C=C/C=C/[C@@H]2C)C[C@H]1O[C@H]1C[C@H](O)[C@H](O)[C@H](C)O1 | 1 | -15 | 51* | 13
c1cnc(NC[C@H]2OC[C@@H]3CCN(Cc4ccoc4)C[C@@H]32)nc1 | 4 | -75 | 1 | 0
Cc1cc(Cl)ccc1NC(=O)CCc1nc(C2=CCN(C)CC2)no1 | -9 | -18 | -14 | -8
COCCN1C[C@@H](C)[C@@]2(COCCN(c3ncccn3)C2)C1 | -2 | -53 | -1 | -1
CC(=O)OC(c1nc2ccccc2c(=O)n1C1CC2(OC1=O)c1ccccc1N1C(=O)C(C)N(O)C12)C(C)C (stereo not drawn) | -1 | -4 | 1 | 1
N#Cc1ccc(COC(=O)C(O)(c2ccccc2)c2ccccc2)cc1 | 6 | 5 | -106 | 6
CN(C)[C@@H]1C(=O)C(C(N)=O)=C(O)[C@@]2(O)C(=O)C3=C(O)c4c(O)cccc4[C@@](C)(O)C3[C@H](O)[C@@H]12 (stereo partly drawn) | 62* | 50* | 89* | 90*
COc1ccccc1-c1cc([C@H]2CN3CC[C@H]2C[C@@H]3CN)n(C)n1 | -9 | 54* | -46 | -66
Cc1cc(C)n2nc(C3=CCN(CC(=O)O)CC3)cc2n1 | -3 | -32 | 0 | 0
Cn1cc(CN2CCC3(CCN(c4ncccn4)CC3)C2)cn1 | -1 | -46 | 2 | -2
CCC(CC)n1[nH]c(=O)c2c1NC(=O)CSC2c1ccc2c(c1)OCO2 (stereo not drawn) | 5 | 43* | 10 | -1
CN(C)[C@@H]1C(=O)C(C(N)=O)=C(O)[C@@]2(O)C(=O)C3=C(O)c4c(O)cccc4[C@@](C)(O)[C@H]3C[C@@H]12 | -3 | 0 | -74 | 21
O=C(c1cc(Cl)c(Cl)[nH]1)c1cc(Cl)cc(Cl)c1O | 40* | 8 | -10 | -3
Oc1ccc2cc(Br)ccc2c1CN1CC=C(c2ccccc2)CC1 | 2 | 44* | 2 | 1
Cc1ccccc1SCc1nc2ccccc2c(=O)n1-c1cccc(C(F)(F)F)c1 | 7 | 19 | -14 | 9
Cc1cccc(COc2ccc(C3SCC(=O)Nc4n[nH]c(C)c43)cc2)c1 (stereo not drawn) | 7 | 86* | -24 | 8
CC(C)=CCCC1(C)C=Cc2c(O)c3c(c(CC=C(C)C)c2O1)O[C@]12C(=C[C@@H]4CC1C(C)(C)O[C@@]2(C/C=C(/C)C(=O)O)C4=O)C3=O (stereo partly drawn) | 75* | 70* | 84* | 64*
